From PubChem BioAssay (NCATS)
Inconclusive results are not listed. Activity calls are given as the source filed them. Unless noted, the call rests on the fitted dose curve; in most records, active means well fitted curve in the direction sought with a large enough effect; inconclusive means small, poorly fitted or top-dose-only effect, or another doubt; inactive means no such curve, though single readings can be large; an effect the other way counts as inactive or inconclusive. *1 amine or outer side, *2 acyl side, *3 side chain or, on linkers, in order; H or OH if unused. Where a SMILES comes first, the peptide text is derived from it. Bridges are numbered along the chain shown (N, C = ends). [ ]: non-standard residue; d: D form. The star is where a group is joined. pTerphenylCO(4''-OnC5H11) = CCCCCOc1ccc(-c2ccc(-c3ccc(C(=O)*)cc3)cc2)cc1; Orn(4R-OH,5R-OH) = O=C([C@H](C[C@@H](O)[C@@H](O)N[*:3])N[*:1])[*:2]; hTyr(3S-OH,4S-OH) = N[C@H](C(=O)O)[C@H](O)[C@@H](O)c1ccc(O)cc1; Pro(3S-OH,4S-Me) = C[C@H]1CN[C@H](C(=O)O)[C@H]1O; Hyp = O=C(O)[C@@H]1C[C@@H](O)CN1

Target: Cytochrome P450 2C9 (Homo sapiens) (UniProt P11712)
Assay: Cytochrome P450 family 2 subfamily C member 9 (CYP2C9) small molecule antagonists: luciferase biochemical (cell-free) qHTS assay (AID 1645842; active means well fitted curve in the direction sought with a large enough effect in the repeat runs; an effect the other way counts as inactive or inconclusive; further: nearly all actives have a fitted effect of over 55% in size)
Settings: P450-Glo CYP2C9 enzyme assay, luciferin luminescence; series mostly up to 57.4 µM; activity change, negative = inhibition: at the top concentration
Outline: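 P450-Glo CYP2C9 system: proluciferin substrate with enzyme in mix containing 0.4% BSA, 10 min at room temperature, then NADPH regeneration solution added and incubated 1 h at 37C. Detection reagent stopped reaction; luminescence read after 20 min as RLU.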
Potency means the concentration at half of the fitted maximal effect.

Chain of Cytochrome P450 2C9 (Homo sapiens) (P11712 whole entry, looked up): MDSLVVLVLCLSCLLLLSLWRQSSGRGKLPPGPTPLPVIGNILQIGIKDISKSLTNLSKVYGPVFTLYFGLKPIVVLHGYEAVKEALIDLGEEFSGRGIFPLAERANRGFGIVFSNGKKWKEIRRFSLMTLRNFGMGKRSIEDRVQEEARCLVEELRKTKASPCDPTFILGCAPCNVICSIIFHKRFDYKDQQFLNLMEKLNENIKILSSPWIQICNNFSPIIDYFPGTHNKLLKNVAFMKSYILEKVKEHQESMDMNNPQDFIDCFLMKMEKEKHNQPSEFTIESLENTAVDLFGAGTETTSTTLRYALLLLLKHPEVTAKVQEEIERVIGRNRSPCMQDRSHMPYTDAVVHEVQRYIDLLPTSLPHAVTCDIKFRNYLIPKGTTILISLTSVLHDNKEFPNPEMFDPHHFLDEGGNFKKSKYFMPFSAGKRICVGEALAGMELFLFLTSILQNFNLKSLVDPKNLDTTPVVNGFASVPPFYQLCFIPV

SMILES	Potency
CCC[C@@]1(CCc2ccccc2)CC(O)=C([C@H](CC)c2cccc(NS(=O)(=O)c3ccc(C(F)(F)F)cn3)c2)C(=O)O1	26.8 µM (active)
CCCc1ccc(OCC(=O)N(Cc2nc(-c3cccnc3)no2)C(C)C)cc1	2.13 µM (active)
O=C(Nc1cc(C(F)(F)F)ccc1N1CCCCC1)c1ccncc1	2.13 µM (active)

Target: N-terminal Xaa-Pro-Lys N-methyltransferase 1 (Homo sapiens) (UniProt Q9BV86)
Assay: Confirmatory qHTS for Inhibitors of N-terminal methyltransferase 1 (NTMT1): MTaseGlo Assay (AID 1645874); further: nearly all actives have a fitted effect of over 65% in size;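 on activity change, negative = inhibition: luminescence from SAH made as NTMT1 methylates SPKRIA peptide using SAM; 0% = DMSO control and -100% = no-enzyme control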
Settings: NTMT1 enzyme, MTase-Glo SAH luminescence; series mostly up to 100 µM; activity change, negative = inhibition: at the top concentration
Outline: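 Room-temperature NTMT1 reaction, 30 min, with 100 uM SAM and 1 uM SPKRIA substrate; enzyme 125 nM. Read-out: MTase-Glo luminescence, normalized to no-enzyme and DMSO controls.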

Chain of N-terminal Xaa-Pro-Lys N-methyltransferase 1 (Homo sapiens) (Q9BV86 whole entry, looked up): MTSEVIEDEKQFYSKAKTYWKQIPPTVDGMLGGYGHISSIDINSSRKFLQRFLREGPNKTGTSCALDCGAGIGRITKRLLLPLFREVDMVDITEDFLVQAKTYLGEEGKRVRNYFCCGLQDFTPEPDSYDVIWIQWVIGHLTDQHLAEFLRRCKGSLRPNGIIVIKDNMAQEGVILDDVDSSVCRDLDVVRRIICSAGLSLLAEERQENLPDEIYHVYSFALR

SMILES	activity change, negative = inhibition	Potency
C/C=C/C=C/C=C/C(=O)O[C@@H]1C=C2COC(=O)[C@]2(O)[C@@]2(C)CCCC(C)(C)[C@H]12	-9.22% [at 51.5 µM] (inactive)	
O=C(Cc1c(F)cccc1F)Nc1cc(OCc2ccc(Cl)cc2)ccn1	-6.43% (inactive)	
CCCCCOc1ccc(-c2ccc(-c3ccc(C(=O)N[C@H]4C[C@@H](O)[C@@H](O)NC(=O)[C@@H]5[C@@H](O)[C@@H](C)CN5C(=O)[C@H]([C@@H](C)O)NC(=O)[C@H]([C@H](O)[C@@H](O)c5ccc(O)cc5)NC(=O)[C@@H]5C[C@@H](O)CN5C(=O)[C@H]([C@@H](C)O)NC4=O)cc3)cc2)cc1 ({pTerphenylCO(4''-OnC5H11)}-[Orn(4R-OH,5R-OH)]T[Hyp][hTyr(3S-OH,4S-OH)]T[Pro(3S-OH,4S-Me)]; lactam 1-C)	4.99% [at 51.5 µM] (inactive)	
CN(C)CCCn1cc(C2=C(c3c[nH]c4ccccc34)C(=O)NC2=O)c2ccccc21		39.8 µM (active)
C/C(=N\N=C(N)N)c1cc(NC(=O)CCCCCCCCC(=O)Nc2cc(/C(C)=N/N=C(N)N)cc(/C(C)=N/N=C(N)N)c2)cc(/C(C)=N/N=C(N)N)c1		20 µM (active)
CCCC1(CCC)CCC2(CCN(CCCN(CC)CC)C2)CC1		50.1 µM (active)
COc1c(C(C)C)c(O)c(O)c2c1C(OC)[C@H]1OC(=O)[C@@]23CCCC(C)(C)[C@H]13 (some centres undefined)	-2.21% [at 51.5 µM] (inactive)	
COc1cccc(-c2cn(-c3ccc(CCN4CCC(O)CC4)cc3)c3ncnc(N)c23)c1		35.5 µM (active)
CCOc1ccc(Cc2nc(-c3c(C)nc4ccccn34)cs2)cc1	-1.86% (inactive)	
O=c1nc(-c2ccccn2)sc2ccccc12	-6.04% (inactive)	
CC[C@@H](C)Nc1cc(C(=O)NC2CC3CC[C@@H](C2)N3c2ccc(C(=O)C3CC3)cn2)c(C)cc1C(N)=O (some centres undefined)	1.41% (inactive)	
COc1cc(CCc2ccc(OCC=C(C)C)cc2)cc(OC)c1OC	3.21% [at 51.5 µM] (inactive)	
O=C([C@@H]1CCCN(c2ccc3[nH]c(C4(n5cc(Cl)cn5)CC4)nc3n2)C1)N1CCCC1	-4.73% (inactive)	
NCC(CNc1nc(Nc2cccc(NC(=O)N3CCCC3)c2)ncc1I)C(=O)c1cccs1 (centres undefined)		22.4 µM (active)

Test system: not listed separately
Assay: Primary qHTS for inhibitors of nuclear receptor binding SET domain protein 2 (NSD2) in an isogenic RCH-ACV NSD2 p.E1099K mutant (9B) (AID 1645876); further: nearly all actives have a fitted effect of over 70% in size; on activity change, negative = viability loss: on the % scale 0 is the no-effect control and ±100 the full control effect
Settings: RCH-ACV (leukaemia line) NSD2 E1099K (9B) viability, CellTiter-Glo, 72 h; series mostly up to 44.9 µM; activity change, negative = viability loss: at the top concentration

SMILES	activity change, negative = viability loss	Potency
CC(C)n1c(=O)c(C(=O)NC2CC3CCC(C2)N3C[C@@H](O)CN(C)S(C)(=O)=O)cc2ccccc21 (some centres undefined)	-20% (inactive)	
CC(=O)O[C@@H]1C2=C(O)C(=O)[C@](C)(OC(C)=O)C(=O)C2=CO[C@@]12O[C@@H](C)CC[C@H]2OC(C)=O	-25.8% [at 17.3 µM] (inactive)	
C/C=C/C=C/C(=O)O[C@@H]1C=C2COC(=O)[C@]2(O)[C@@]2(C)CCCC(C)(C)[C@H]12	-18.1% (inactive)	
C/C=C/C=C/C=C/C(=O)O[C@@H]1C=C2COC(=O)[C@]2(O)[C@@]2(C)CCCC(C)(C)[C@H]12		2.82 µM (active)
O=C(Cc1c(F)cccc1F)Nc1cc(OCc2ccc(Cl)cc2)ccn1		18.3 µM (active)
CCCCCOc1ccc(-c2ccc(-c3ccc(C(=O)N[C@H]4C[C@@H](O)[C@@H](O)NC(=O)[C@@H]5[C@@H](O)[C@@H](C)CN5C(=O)[C@H]([C@@H](C)O)NC(=O)[C@H]([C@H](O)[C@@H](O)c5ccc(O)cc5)NC(=O)[C@@H]5C[C@@H](O)CN5C(=O)[C@H]([C@@H](C)O)NC4=O)cc3)cc2)cc1 ({pTerphenylCO(4''-OnC5H11)}-[Orn(4R-OH,5R-OH)]T[Hyp][hTyr(3S-OH,4S-OH)]T[Pro(3S-OH,4S-Me)]; lactam 1-C)	-27.7% [at 17.3 µM] (inactive)	
CN(C)CCCn1cc(C2=C(c3c[nH]c4ccccc34)C(=O)NC2=O)c2ccccc21		5.78 µM (active)
